# This is a sample that favours compounds with a hit; in the whole collection about 6.2% have one here.
# Cardio protect = myocardial damage modulation in H9c2 cells; H9c2 cardiomyocytes, H2O2 injury protection, ATPLite, 2 h; protection from H2O2 cell death, % at 20 µM; 360,000 tested, 0.63% active; AID 588492;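 active = compounds giving at least 50% protection of heart cells from peroxide-induced death in the single-dose screen, raw or plate-pattern-corrected value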;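 also: 0% = DMSO wells with peroxide and 100% = DMSO wells without peroxide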
# AI-2 QS mod = modulates the Vibrio harveyi AI-2 quorum sensing system; Vibrio harveyi JMH597 AI-2 luminescence/OD600 ratio, 9 h; hits give low values; strain lacks LuxN and CqsS sensors; 0 = neutral-control median; activity change, % at 7.5 µM; 300,000 tested, 0.4% active; in the data active = activity change below about -75%, passing the limit was not always enough;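 also: luminescence divided by OD600 gain over 9 h not by final OD600 alone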
# NR3A LBD binder = modulators (binders) of human NR3A ligand-binding domain. NR3A LBD differential scanning fluorimetry, Tm shift; 0% = protein alone, 100% = glycine-bound protein. Tm shift relative to glycine control, % at 25 µM. 340,000 tested, 2.5% active;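 active = melting temperature shift of at least 10% of the positive control shift, at one fixed dose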
# Mot1-301 SUMO = SUMOylation pathway inhibition by Mot1-301 growth rescue | S. cerevisiae Mot1-301 growth rescue, ATP luminescence, 38.5C; percent above DMSO median, 100 means doubled | growth rescue, % at 18.8 µM | 320,000 tested, 1% active | AID 2716;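 active = every valid replicate shows activation above 250% relative to neutral control wells; inactive = the rest, any valid replicate at or below 250%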;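 also: OY570 slx delta 5 strain wells were the positive control but not used for scaling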
# NTR1 ag = NTR1 (human) agonism | P30989 | NTR1-U2OS beta-arrestin-GFP spot imaging, agonist mode | activation, % at 20 µM | 330,000 tested, 0.17% active;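 active = activation at or above 40% of the spot to cytoplasm intensity ratio, with at least 20 cells analyzed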;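 also: 0% = DMSO without peptide and 100% = 100 nM NTR1 peptide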
# AHR activator = activators of human aryl hydrocarbon receptor. 320,000 tested, 2.5% active. P35869. activation, % at 5 µM. AHR-responsive luciferase reporter cells, luminescence; in the data active = activation above about 47%;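 also: 0% = vehicle wells and 100% = reference agonist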
# Target sequence (P35869 whole entry, looked up): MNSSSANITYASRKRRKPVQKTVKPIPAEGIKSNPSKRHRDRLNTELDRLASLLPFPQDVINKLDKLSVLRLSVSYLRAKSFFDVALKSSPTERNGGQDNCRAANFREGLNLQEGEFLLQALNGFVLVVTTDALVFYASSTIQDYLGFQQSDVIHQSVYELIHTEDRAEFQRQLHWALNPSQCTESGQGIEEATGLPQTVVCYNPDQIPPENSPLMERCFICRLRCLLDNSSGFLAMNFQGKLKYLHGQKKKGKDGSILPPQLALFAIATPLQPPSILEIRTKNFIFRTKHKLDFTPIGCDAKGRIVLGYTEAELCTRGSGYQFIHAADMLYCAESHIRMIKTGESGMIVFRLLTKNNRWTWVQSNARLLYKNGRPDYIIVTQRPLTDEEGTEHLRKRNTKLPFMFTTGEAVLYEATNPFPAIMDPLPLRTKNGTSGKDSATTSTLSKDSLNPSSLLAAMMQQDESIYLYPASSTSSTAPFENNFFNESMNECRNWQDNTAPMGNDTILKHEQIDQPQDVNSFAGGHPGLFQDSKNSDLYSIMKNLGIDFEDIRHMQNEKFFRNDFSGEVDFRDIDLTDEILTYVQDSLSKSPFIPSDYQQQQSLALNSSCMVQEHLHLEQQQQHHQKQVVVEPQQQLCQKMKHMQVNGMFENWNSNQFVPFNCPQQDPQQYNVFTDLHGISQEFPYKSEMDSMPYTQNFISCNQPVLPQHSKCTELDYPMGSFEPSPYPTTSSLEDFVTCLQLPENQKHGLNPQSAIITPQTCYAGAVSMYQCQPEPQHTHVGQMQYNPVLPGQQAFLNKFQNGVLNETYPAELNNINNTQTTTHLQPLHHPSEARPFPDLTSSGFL
# An asterisk follows results filed as active; . = no result given.
SMILES,Cardio protect,AI-2 QS mod,NR3A LBD binder,Mot1-301 SUMO,NTR1 ag,AHR activator
CC1(C(=O)NS(=O)(=O)c2ccccc2)CCN1C(=O)CCc1ccc(Cl)cc1Cl (stereo not given),1.8,.,.,.,.,.
CC(C)OC(=O)NCCOC(=O)Nc1ccc(Cl)cc1,-16.8,1.0,25.2*,-7.5,-0.6,1.9
COc1cc(C(=O)Nc2ccc3c(c2)Cc2cc(NC(=O)c4cc(OC)c(OC)c(OC)c4)ccc2-3)cc(OC)c1OC,16.0,15.7,23.7*,-10.5,-1.1,5.3
O=C(NNc1nc2cc3c(cc2s1)OCCO3)c1ccc(F)cc1,4.9,-89.9*,-1.4,0.8,0.1,41.9
Nc1nonc1-n1nnc(C(=O)N/N=C/c2cccnc2)c1-c1cccs1,-3.7,4.2,-0.1,13.9,0.2,15.2
CC(C)C[C@H](NC(=O)C1(c2ccccc2)CCN(C(=O)[C@H]2CSCN2C(=O)OC(C)(C)C)CC1)C(=O)O,7.7,5.0,14.4*,-23.4,5.2,-4.7
COc1ccc(Cl)cc1NC(=O)CN(C)C(=O)Cn1[nH]c(=O)c2ccccc2c1=O,83.6*,.,-0.2,50.8,1.3,1.8
O=C(NCCCN1CCOCC1)c1cn(-c2ccccc2)nc1-c1ccc(Br)cc1,22.2,.,2.3,1.1,-0.7,-0.8
CC(=O)Nc1ccc(NC(=O)c2ccc(NC(=O)c3ccccc3)cc2)cc1,-0.1,7.2,27.9*,1.3,0.7,-2.9
CCc1nc2ccc(C(=O)Nc3cccc(OCC(=O)N(C)C)c3)cn2c1N(CCC(C)C)CCN(C)C,10.5,.,.,.,.,.
O=C(NCc1ccccc1)c1cc(C2CCCCN2C(=O)OCCF)on1 (stereo not given),6.1,.,.,.,.,.
O=C(Cc1nnc(NC(=O)c2ccccc2)s1)N/N=C\c1ccc(O)c(O)c1,2.3,14.1,3.5,-13.9,0.8,56.2*
CCC(=O)N1CCc2cc(S(=O)(=O)N3CCN(c4cc(Cl)ccc4C)CC3)ccc21,-6.6,46.4,-3.4,-8.8,5.3,-1.8
Cc1cccc(-n2c(C)c(C)c3c(N)ncnc32)c1,-4.3,5.0,-0.7,14.7,1.0,16.4
CC(=O)Nc1cccc(C(=O)N/N=C/c2c[nH]c3ccccc23)c1,-2.2,9.9,30.0*,-4.2,1.2,75.8*
COc1ccc(S(=O)(=O)N(CCN2CCOCC2)Cc2cc(OC)ccc2OC)cc1,-0.4,52.8,16.0*,-22.0,1.2,14.8
CC(C)=CCc1c2c(c(O)c3c(=O)c4c(oc13)-c1cc(O)c(O)cc1OC4C=C(C)C)C=CC(C)(C)O2 (stereo not given),.,2.9,22.5*,8.3,4.8,13.6
CCOC(=O)C1=C(N)Oc2ccc3ccccc3c2C1c1cccc(O)c1 (stereo not given),-7.7,3.4,-0.7,-0.3,25.9,50.1*
COc1cc(Br)cc(/C=C/c2ccc3cccc(O)c3n2)c1O,40.4,17.5,33.9*,11.1,13.4,26.2
N#Cc1nc(COc2ccccc2F)oc1NCCCn1ccnc1,-9.5,35.3,-0.1,2.5,-1.8,71.4*
N/C(=N\OC(=O)CCc1ccccc1)c1ccc(Br)cc1,-13.9,-23.9,-7.2,9.4,2.1,3.3
O=C(Cc1cccs1)N=Nc1c(O)[nH]c2ccccc12,-2.2,0.9,-2.2,-11.7,1.2,7.6
Oc1[nH]c2ccccc2c1N=Nc1ccccc1F,-8.2,18.0,7.8,28.4,2.6,53.6*
COC(=O)c1ccc(CNC(=O)c2ccc3c(c2)S(=O)(=O)N=C2CCCCCN23)cc1,3.0,.,0.9,-2.5,1.3,-0.7
CC(C)NC(=O)N(C)C[C@H]1Oc2c(cccc2N(C)C)C(=O)N([C@H](C)CO)C[C@@H]1C,7.8,.,-0.6,-11.0,2.6,-0.8
SMILES,Cardio protect,AI-2 QS mod,NR3A LBD binder,Mot1-301 SUMO,NTR1 ag,AHR activator
CC1(C)CC(c2nc(-c3ccccc3)cs2)CCS1 (stereo not given),-6.5,6.9,10.2*,6.6,6.7,-7.3
COc1ccc(-c2nc(-c3cccs3)c(-c3cccs3)[nH]2)cc1OC,9.3,-2.4,-8.0,.,-3.3,49.5*
O=C(Cn1cc(C(F)(F)F)cc(Cl)c1=O)NCc1ccc(F)cc1,2.7,21.9,-0.4,-25.6,3.9,4.6
CN(C)S(=O)(=O)N1CCN(CC(=O)Nc2ccc(F)cc2)CC1,8.1,-2.4,-3.0,-5.8,0.3,0.2
O=[N+]([O-])c1cc(S(=O)(=O)Nc2cccc(C(F)(F)F)c2)ccc1-n1nnc2ccccc21,-29.3,24.9,18.9*,11.9,6.1,-1.2
CCCS(=O)(=O)c1c(S(=O)(=O)CCC)c2c(C)cccn2c1C(=O)N/N=C/c1cc(O)cc(O)c1,53.4*,69.0,-7.7,14.8,3.7,-0.5
CC(=O)Nc1ccc(S(=O)(=O)N(C)CC(=O)OCC(=O)NNC(=O)c2ccccc2F)cc1,-1.3,8.9,17.6*,-4.3,1.6,2.4
CC(C)C[C@H]1CN([C@@H](CC(C)C)CN2CCCC2CN2C(=S)NC[C@@H]2Cc2ccc(O)cc2)C(=S)N1CC1CCCCC1 (stereo not given in full),-27.5,.,13.2*,.,.,.
O=C(CC(=O)c1ccccc1)Nc1ccc([N+](=O)[O-])cc1,-14.5,.,19.6*,.,.,.
Cc1cc(C)cc(NCc2cc(=O)oc3cc(-c4ccccc4)c(O)cc23)c1,-4.8,10.2,-0.2,0.2,4.5,49.5*
FC(F)(F)c1ccccc1Cc1c(-c2ccco2)nc2ccc(Br)cn12,3.1,.,.,.,.,.
N=c1n(CC(=O)c2ccc([N+](=O)[O-])cc2)c2ccccc2n1Cc1ccccc1,-23.2,25.0,-0.7,21.6,1.0,1.9
CC1CCN(Cc2c(C(=O)N/N=C/c3ccc(C(F)(F)F)cc3)nnn2-c2nonc2N)CC1,3.0,10.8,6.5,30.2,2.9,6.0
CSc1ccccc1NC(=O)CN(Cc1ccc(Cl)cc1)S(C)(=O)=O,1.3,12.1,-0.9,-28.6,1.5,1.8
COc1ccccc1[C@H]1C(c2ccc(F)cc2)=NN(c2ccccc2)[C@@H]1CO,-4.6,.,-6.0,.,2.7,.
CCOC(=O)COc1cccc(C2NC(=O)c3ccccc3O2)c1 (stereo not given),82.7*,29.0,-2.3,-11.4,-0.1,1.4
O=C(COc1cccc(NC(=O)c2cccc([N+](=O)[O-])c2)c1)c1ccc(F)cc1,78.5*,20.4,1.0,-16.6,1.3,1.5
CN(CC(=O)NCCc1ccccc1)Cc1ccco1,-3.4,-3.6,-0.7,-3.6,-1.2,9.3
O=C(CCc1ccncc1)N1CCCC(Nc2ccc(F)c(F)c2)C1 (stereo not given),2.9,-4.1,1.0,-2.8,1.4,0.7
